Experimental data taken from PubChem BioAssay.
Active and inactive are the calls of the source.

What was measured:
[1] = tested on: Plasmodium falciparum Sir2 (PF13_0152, Sir2A); experiment: Plasmodium falciparum Sir2A binding compounds – biochemical, small-molecule microarray, 635 nm fluorescence, primary screen (AID 1098); conditions: fluorescence 635 nm, higher = more signal;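 also: score merges spot fluorescence intensity with its signal-to-noise ratio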
[2] = probe aDKK1 binding to arrayed compounds – biochemical, biotinylated probe, 635/667 nm fluorescence, primary screen (AID 1099); conditions: small-molecule microarray, higher = more signal;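 also: score merges 667nm spot fluorescence with signal to noise across triplicate slides; reference of the scale not given here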
[3] = probe aCHRDL2 binding to arrayed compounds – biochemical, biotinylated probe, 635/667 nm fluorescence, primary screen (AID 1100); conditions: small-molecule microarray, higher = more signal
[4] = change in splice reporter luminescence, either direction, cell-based, HEK293, spliceosome inhibition project, primary screen (AID 1101); conditions: HEK293 splicing luciferase reporter, 24 h, higher = more signal, called active from +8 up or from −8 down;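 also: HEK293 cells carrying a splicing-competent luciferase reporter gene; test concentration not given here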
[5] = biological target: Fibroblast growth factor 10 (Homo sapiens) (UniProt O15520); experiment: compounds binding fibroblast growth factor 10 – biochemical, small-molecule microarray, 635 nm fluorescence, primary screen (AID 1102); conditions: FGF10 binding, fluorescence 635 nm, higher = more signal
[6] = tested on: glycogen synthase kinase-3 (GSK3A per assay name; protocol says GSK3B); experiment: compounds binding glycogen synthase kinase-3 – biochemical, small-molecule microarray, 635 nm fluorescence, GSK3A, primary screen (AID 1103); conditions: fluorescence 635 nm, higher = more signal; also: the record names both GSK3A and GSK3B
[7] = biological target: Epidermal growth factor receptor (Homo sapiens) (UniProt P00533); experiment: compounds binding epidermal growth factor receptor – biochemical, small-molecule microarray, 635 nm fluorescence, primary screen (AID 1104); conditions: EGFR binding, higher = more signal;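 also: score merges 667 nm emission intensity with spot signal to noise over triplicate slides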
[8] = biological target: Follistatin-related protein 3 (Homo sapiens) (UniProt O95633); experiment: compounds binding follistatin-related protein 3 – biochemical, small-molecule microarray, 635 nm fluorescence, primary screen (AID 1105); conditions: FSTL3 binding, higher = more signal;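 also: score merges emission near 667 nm and signal to noise per printed spot across three slides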
[9] = biological target: Dickkopf-related protein 1 (Homo sapiens) (UniProt O94907); experiment: small molecules binding DKK1 protein – biochemical, small-molecule microarray, 635 nm fluorescence scan, primary screen (AID 1106); conditions: higher = more signal;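 also: score merges emission near 667 nm with signal to noise over three replicate slides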
[10] = tested on: Inhibin beta A chain (activin A); experiment: small molecules binding activin A – biochemical, small-molecule microarray, 635 nm fluorescence scan, primary screen (AID 1107); conditions: INHBA, higher = more signal;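 also: mouse activin A protein probed at 4.33 µg/mL on printed slides; score merges bound-protein fluorescence near 667 nm with spot signal-to-noise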

Sequence of Dickkopf-related protein 1 (Homo sapiens) (O94907 whole entry, looked up): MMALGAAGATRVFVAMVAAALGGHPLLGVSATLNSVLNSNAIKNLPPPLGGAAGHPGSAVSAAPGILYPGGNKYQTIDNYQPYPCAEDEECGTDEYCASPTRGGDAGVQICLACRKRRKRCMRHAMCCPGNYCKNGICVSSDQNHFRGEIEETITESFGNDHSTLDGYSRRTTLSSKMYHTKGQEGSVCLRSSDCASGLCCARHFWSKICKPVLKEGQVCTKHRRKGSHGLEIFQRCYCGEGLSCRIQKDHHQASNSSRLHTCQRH
Sequence of Fibroblast growth factor 10 (Homo sapiens) (O15520 whole entry, looked up): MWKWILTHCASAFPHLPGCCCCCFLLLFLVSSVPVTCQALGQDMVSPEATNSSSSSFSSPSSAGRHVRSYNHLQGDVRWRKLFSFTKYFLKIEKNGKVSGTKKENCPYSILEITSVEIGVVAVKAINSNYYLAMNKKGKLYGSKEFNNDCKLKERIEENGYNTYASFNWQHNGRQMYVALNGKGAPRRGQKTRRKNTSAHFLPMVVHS
Sequence of Follistatin-related protein 3 (Homo sapiens) (O95633 whole entry, looked up): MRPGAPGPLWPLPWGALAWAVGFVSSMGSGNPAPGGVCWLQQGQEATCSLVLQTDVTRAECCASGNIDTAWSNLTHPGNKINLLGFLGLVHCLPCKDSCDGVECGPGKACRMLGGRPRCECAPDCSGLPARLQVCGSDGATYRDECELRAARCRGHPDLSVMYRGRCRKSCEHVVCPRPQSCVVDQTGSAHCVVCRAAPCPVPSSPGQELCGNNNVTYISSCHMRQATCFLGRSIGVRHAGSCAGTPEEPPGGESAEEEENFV
Sequence of Epidermal growth factor receptor (Homo sapiens) (P00533 whole entry, looked up): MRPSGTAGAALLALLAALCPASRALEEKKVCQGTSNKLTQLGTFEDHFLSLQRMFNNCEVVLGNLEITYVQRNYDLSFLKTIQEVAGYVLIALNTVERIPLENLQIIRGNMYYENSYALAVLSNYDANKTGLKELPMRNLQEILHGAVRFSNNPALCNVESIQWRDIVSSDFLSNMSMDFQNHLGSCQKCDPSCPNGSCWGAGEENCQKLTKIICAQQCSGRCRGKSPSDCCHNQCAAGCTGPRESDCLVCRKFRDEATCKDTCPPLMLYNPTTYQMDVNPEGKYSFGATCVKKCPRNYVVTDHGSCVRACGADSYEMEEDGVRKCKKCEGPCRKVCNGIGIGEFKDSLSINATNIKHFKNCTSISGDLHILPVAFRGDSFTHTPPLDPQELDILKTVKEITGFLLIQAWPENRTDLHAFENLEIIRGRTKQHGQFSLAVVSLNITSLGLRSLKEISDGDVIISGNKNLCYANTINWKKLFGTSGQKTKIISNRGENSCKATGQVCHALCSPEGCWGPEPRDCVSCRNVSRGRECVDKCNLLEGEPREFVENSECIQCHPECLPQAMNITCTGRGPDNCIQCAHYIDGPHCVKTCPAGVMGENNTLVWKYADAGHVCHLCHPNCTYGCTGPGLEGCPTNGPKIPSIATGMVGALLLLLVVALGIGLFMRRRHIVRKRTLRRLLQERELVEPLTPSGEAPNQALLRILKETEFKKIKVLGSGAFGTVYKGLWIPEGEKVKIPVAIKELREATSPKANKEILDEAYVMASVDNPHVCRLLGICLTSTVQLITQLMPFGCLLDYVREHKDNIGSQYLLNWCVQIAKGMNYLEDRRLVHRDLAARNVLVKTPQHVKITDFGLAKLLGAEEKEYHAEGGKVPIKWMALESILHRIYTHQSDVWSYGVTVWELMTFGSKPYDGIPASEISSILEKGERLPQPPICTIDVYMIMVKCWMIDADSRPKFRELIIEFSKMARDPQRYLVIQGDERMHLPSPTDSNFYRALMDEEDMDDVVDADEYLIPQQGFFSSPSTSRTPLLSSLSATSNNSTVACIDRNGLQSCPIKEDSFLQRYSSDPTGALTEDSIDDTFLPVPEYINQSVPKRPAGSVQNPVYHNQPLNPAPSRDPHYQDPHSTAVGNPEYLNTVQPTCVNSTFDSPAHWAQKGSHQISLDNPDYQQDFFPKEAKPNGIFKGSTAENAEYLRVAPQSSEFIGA

Compound | composite z-score [1] | composite z-score [2] | composite z-score [3] | z-score [4] | composite z-score [5] | composite z-score [6] | composite z-score [7] | composite z-score [8] | composite z-score [9] | composite z-score [10]
COC(=O)[C@@]1(CCS(=O)(=O)c2ccccc2)N=C(c2ccc(OCCCO)cc2)O[C@H]1c1ccccc1N=[N+]=[N-] | 1.52 | 0.336 | 0.475 | 0.177 (inactive) | 0.419 | 1.29 | 0.491 | 0.969 | 0.425 | 0.865
CC(C)CNC(=O)[C@@]1(C)c2ccccc2C(=O)N(Cc2cc(F)cc(C(F)(F)F)c2)[C@H]1c1ccc(CO)cc1 | 0.972 | -0.162 | 0.35 | 0.451 (inactive) | 0.398 | 0.729 | 0.181 | 0.379 | 0.343 | 0.938
O=C1O[C@@H](c2ccccc2)[C@@H](c2ccccc2)N2[C@@H](c3ccc(O)cc3)[C@]3(C(=O)Nc4ccc(C#CC5=CCCCC5)cc43)[C@@H](C(=O)N3CCCCCCC3)[C@H]12 | 1.6 | 1.53 | 1.25 | -1.28 (inactive) | 0.66 | 1.29 | 0.623 | 1.35 | 0.485 | 1.79
[N-]=[N+]=NCc1ccccc1C[C@]1(C(=O)N2CCOCC2)N=C(c2ccc(OCCCO)cc2)O[C@H]1c1ccccc1CN=[N+]=[N-] | 1.33 | 1.42 | 1.39 | -1.2 (inactive) | 1.39 | 0.935 | -0.134 | 0.217 | -0.275 | 1.43
CCCC=C(CCC)[C@@H](NC(=O)c1ccco1)c1ccc(C(=O)OC)cc1 | 0.851 | 0.241 | 1.01 | -0.545 (inactive) | 1.08 | 1.3 | 0.0415 | 0.938 | -0.18 | 0.46
CC(C)C[C@@H]1NC(=O)[C@@H]2C[C@H](C(=O)O)[C@H](c3ccc(O)cc3)N2C1=O | 1.44 | 0.361 | 0.383 | -0.687 (inactive) | 0.914 | 1.31 | 0.801 | 1.25 | 0.976 | -0.0021
C=CCC(OC(C)=O)[C@@H]1[C@@H](N(Cc2cccc3ccccc23)C(=O)c2ccc(C)cc2)c2cc(OCCCO)ccc2N1C(=O)c1ccc2ccccc2n1 (stereo not given in full) | 0.206 | -0.16 | 0.322 | -1.47 (inactive) | 0.0635 | 0.104 | 0.386 | 0.29 | 0.145 | 0.863
COc1ccc(CCNC(=O)[C@@]2(Sc3ccc(C)cc3)CC(=O)N(C(C)C)[C@@H]2c2ccc(CO)cc2)cc1 | 1.41 | 0.0055 | 0.983 | 0.239 (inactive) | -0.855 | -0.897 | -2.03 | -1.45 | -2 | -0.87
CN(C)CCCNC(=O)[C@@]1(Cc2ccccc2I)c2ccccc2C(=O)N(Cc2ccccc2)[C@H]1c1ccc(CO)cc1 | 1.54 | 1.04 | -0.726 | 0.652 (inactive) | 1.37 | 1.33 | 0.17 | 0.617 | 0.707 | 0.0573
COC(=O)[C@@]1(Cc2ccccc2)[C@@H]2[C@@H](CC(=O)[C@H]2CC(=O)C(=O)N(C)C)CN1C(=O)c1ccccc1 | 1.05 | 0.0889 | 0.929 | -0.155 (inactive) | 0.225 | -0.901 | -0.185 | -0.0272 | -0.782 | 0.988
C=C(CCCC)C(=O)CC[C@H](OC(C)=O)c1ccccc1OCCO | 1.51 | -0.179 | -0.123 | 1.77 (inactive) | 0.633 | -0.783 | 0.333 | 0.467 | 0.513 | 0.491
[N-]=[N+]=NCc1ccccc1C[C@@]1(C(=O)O)N=C(c2ccc(OCCCO)cc2)O[C@@H]1c1ccccc1CN=[N+]=[N-] | 0.705 | 0.317 | 0.779 | -0.806 (inactive) | 1.15 | 0.577 | -0.227 | 0.814 | 0.31 | 0.69
CCOC(=O)C1=CC[C@@H](c2ccccc2Cl)N(S(=O)(=O)c2ccc(C)cc2)[C@H]1c1cccc(OC)c1 | 0.662 | -0.0972 | -0.335 | 0.751 (inactive) | 0.331 | 0.269 | -0.055 | 0.536 | -0.237 | 0.406
